# Results filed as inconclusive are left out. The source made the active and inactive calls. The calls were made as follows: active = hit-call score of the fitted dose curve at least 0.9, where 1 is the maximum; inconclusive = response in the unintended direction; inactive = score below 0.9.
# Target: Ratio of Nucleoli Translocation and Cytoplasm, AR (gene 367) (UniProt P10275)
# Experiment: UPITT_HCI_U2OS_AR_TIF2_Nucleoli_Cytoplasm_Ratio_Agonist: University of Pittsburgh U2OS Androgen Receptor-Transcriptional Intermediary Factor 2 (AR-TIF2) Agonism High Content Imaging Assay for Ratio of Nucleoli Translocation and Cytoplasm (AID 2284000);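 also: hits raise the red nucleolar to cytoplasm ratio above vehicle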
# Source text: UPITT_AR_TIF2_PPIB is a cell-based, high-content imaging assay that uses U2OS, a human osteosarcoma cell line, expressing a human androgen receptor fused to red fluorescent protein and the coactivator TIF2 fused to green fluorescent protein. UPITT_HCI_U2OS_AR_TIF2_Nucleoli_Cytoplasm_Ratio_Agonist is one of four assay components measured from the UPITT_AR_TIF2_PPIB assay. It is designed to make measurements of the ratio of red fluorescence localized in the nucleolar region of the cell nucleus to red fluorescence localized in the cytoplasm as detected with high-content fluorescent imaging.Data from the assay component UPITT_HCI_U2OS_AR_TIF2_Nucleoli_Cytoplasm_Ratio_Agonist was analyzed into 1 assay endpoint. This assay endpoint, UPITT_HCI_U2OS_AR_TIF2_Nucleoli_Cytoplasm_Ratio_Agonist, was analyzed in the positive analysis fitting direction relative to DMSO as the baseline of activity. Using a type of binding reporter, measures of receptor for gain-of-signal activity can be used to understand the binding at the pathway-level as it relates to the gene AR.
# Daughter plates containing 2 uL of 10 mM compounds in DMSO were prepared and replicated from the 384-well Library of Pharmacologically Active Compounds (LOPAC) master plates using the Bravo outfitted with a 384-well transfer head. Aluminum adhesive plate seals were applied with an Abgene Seal-IT 100 (Rochester, NY) plate sealer, and the plates were stored at -20 C in a Matrical MatriMinistore (Spokane, WA) automated compound storage and retrieval system. For screening, LOPAC daughter plates were withdrawn from -20C storage, thawed to ambient temperature, centrifuged 1-2 min at 50 g, and the plate seals were removed before the transfer of 98 uL of serum-free tissue culture medium (SFM) into wells using the BioTek Microflo liquid handler (BioTek, Winooski, VT) to generate a 200 uM intermediate stock concentration of library compounds (2.0% DMSO). The diluted compounds were mixed by repeated aspiration and dispensation using a 384-well P30 dispensing head on the Evolution P3 (EP3) liquid handling platform (PerkinElmer, Waltham, MA) and then 5 uL of diluted compounds was transferred to the wells of assay plates. In the LOPAC screen, compounds were individually tested at a final concentration of 20 uM (0.2% DMSO). After the diluted compounds had been transferred from the daughter plates to the primary HCS assay plates, aluminum adhesive plate seals were applied and the diluted daughter plates were stored frozen at -20C. To confirm active compounds identified in the primary screen, we withdrew the LOPAC daughter plates containing the 200 uM intermediate concentration of library compounds (2.0% DMSO) from -20C storage, thawed them to ambient temperature, centrifuged them for 1-2 min at 50 g, and removed the plate seals. A work list was generated to direct the Multiprobe Janus liquid handling platform (PerkinElmer) to cherry pick 75 uL from the wells of the diluted daughter plates that were flagged active in the primary screen and to reformat these into a 384-well plate hit confirmation daughter plate. Five microliters of primary HCS active compounds was then transferred into triplicate wells of assay plates using a 384-well P30 dispensing head on the Evolution P3 (EP3) liquid handling platform (PerkinElmer). […] Daughter plates containing 2 uL of the serially diluted compounds in DMSO were prepared and replicated from the 384-well serial dilution master plates using the Bravo outfitted with a 384-well transfer head. Aluminum adhesive plate seals were applied and plates were stored at -20C. For testing in the bioassays, daughter plates were withdrawn from -20C storage, thawed to ambient temperature, centrifuged for 1-2 min at 50 g, and the plate seals were removed before the transfer of 38 uL of SFM into wells using the BioTek Microflo liquid handler (BioTek) to generate an intermediate stock concentration of library compounds ranging from 1.95 to 500 uM (5.0% DMSO). […]
# Ratio of Nucleoli Translocation and Cytoplasm, AR (gene 367), sequence (P10275 whole entry, looked up): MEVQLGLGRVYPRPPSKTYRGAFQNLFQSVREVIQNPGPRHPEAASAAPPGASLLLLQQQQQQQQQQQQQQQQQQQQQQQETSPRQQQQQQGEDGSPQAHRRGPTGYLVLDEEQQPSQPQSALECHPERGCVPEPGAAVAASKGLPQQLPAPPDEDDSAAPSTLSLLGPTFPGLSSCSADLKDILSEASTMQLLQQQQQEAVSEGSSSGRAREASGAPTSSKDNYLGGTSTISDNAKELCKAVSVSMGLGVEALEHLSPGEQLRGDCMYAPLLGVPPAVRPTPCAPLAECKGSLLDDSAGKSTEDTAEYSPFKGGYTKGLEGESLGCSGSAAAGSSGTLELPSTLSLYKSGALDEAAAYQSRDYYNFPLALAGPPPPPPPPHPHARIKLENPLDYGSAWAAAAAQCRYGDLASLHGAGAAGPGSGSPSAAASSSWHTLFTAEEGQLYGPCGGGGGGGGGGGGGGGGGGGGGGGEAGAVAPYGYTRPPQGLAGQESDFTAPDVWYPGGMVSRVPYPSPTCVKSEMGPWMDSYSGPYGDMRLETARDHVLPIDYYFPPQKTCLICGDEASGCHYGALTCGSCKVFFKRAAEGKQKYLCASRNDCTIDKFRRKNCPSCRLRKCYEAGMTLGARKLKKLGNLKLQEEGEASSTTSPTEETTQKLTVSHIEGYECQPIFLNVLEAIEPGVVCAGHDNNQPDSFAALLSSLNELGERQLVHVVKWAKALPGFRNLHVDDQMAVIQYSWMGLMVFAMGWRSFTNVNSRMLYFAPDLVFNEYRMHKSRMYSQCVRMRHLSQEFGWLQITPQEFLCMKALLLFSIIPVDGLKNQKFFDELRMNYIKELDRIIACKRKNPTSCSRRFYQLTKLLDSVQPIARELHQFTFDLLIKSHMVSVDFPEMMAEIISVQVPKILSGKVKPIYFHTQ
Compound,AC50,outcome
CCC(=C(c1ccc(O)cc1)c1ccc(OCCN(C)C)cc1)c1ccccc1,26.2 µM (active),
CC[C@H](c1ccc(O)cc1)[C@@H](CC)c1ccc(O)cc1,50 µM (active),
O=C(/C=C/c1ccc(O)cc1)CC(=O)/C=C/c1ccc(O)cc1,,inactive
CCCCCCCCCCCCc1ccccc1S(=O)(=O)O,90.9 µM (active),
COCC(C)OCC(C)O (configuration not stated),,inactive
OCCC(F)(F)C(F)(F)C(F)(F)C(F)(F)C(F)(F)C(F)(F)C(F)(F)C(F)(F)F,,inactive
NC(=O)N1C(=O)C(C(=O)c2cc(Cl)cs2)c2cc(F)c(Cl)cc21 (configuration not stated),,inactive
CC(=O)CC(C)(C)O,,inactive
Nc1cccc2c(N)cccc12,,inactive
CCCOc1sc(C(=O)N2CCC(c3cc(CN)ccc3F)CC2)c(C)c1Br,8.47 µM (active),
CCCCC[C@H](O)CC(=O)CCc1ccc(O)c(OC)c1,,inactive
N#C[C@@H]1CC(F)(F)CN1C(=O)CNC1CC2CCC(C1)N2c1ncccn1 (some centres not stated),,inactive
Cc1oc(-c2ccccc2)nc1CCOc1ccc(C[C@H](Nc2ccccc2C(=O)c2ccccc2)C(=O)O)cc1,,inactive
COc1cc(CCC(=O)CC(=O)CCc2ccc(O)c(OC)c2)ccc1O,,inactive
Oc1cc2ccccc2c2ccccc12,,inactive
Cc1cc(CCN2CCN(c3nsc4ccccc34)CC2)cc2c1NC(=O)CC2(C)C,,inactive
c1ccc2c(c1)ccc1ccccc12,,inactive
